# MEKK3 PB1 HTS – modulators of MEKK3-MEK5 PB1 binding, primary screen, biochemical, wildtype MEKK3, multiplex bead flow cytometry, Alexa488-MEK5 | hit rate 1.4% among 290,000 | AID 1529, 2009 | bead-based flow cytometry, Alexa488-MEK5 binding to MEKK3; actives lie on both sides; 0 = blocked by unlabeled MEK5, 100 = vehicle | Mitogen-activated protein kinase kinase kinase 3 (Homo sapiens), Q99759 | binding response (% of control), % at 10 µM;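 active = binding response more than 3 SD above or below the average of its plate-row segment, actives on both sides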;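 note: Alexa488 bead fluorescence after subtracting the streptavidin-only scavenger bead signal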
# Rce1 inh – yeast Rce1p protease inhibitors, primary screen, biochemical, fluorescence, cell-free homogeneous. CAAX prenyl protease 2 (Saccharomyces cerevisiae (strain ATCC 204508 / S288c)), Q03530. yeast membranes, quenched prenylated peptide cleavage fluorescence. calls only. hit rate 0.27% among 290,000;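 active = fall in fluorescence gain of 50% or more versus controls, with final raw signal at or below 3038400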
# UBC13 inh – UBC13 polyubiquitin chain formation inhibitors, primary screen, biochemical, TR-FRET, uHTS | inhibition, % at 20 µM | hit rate 0.47% among 330,000; in the data active = inhibition above about 45%, passing the limit was not always enough
# Target sequence (P61088 whole entry, looked up): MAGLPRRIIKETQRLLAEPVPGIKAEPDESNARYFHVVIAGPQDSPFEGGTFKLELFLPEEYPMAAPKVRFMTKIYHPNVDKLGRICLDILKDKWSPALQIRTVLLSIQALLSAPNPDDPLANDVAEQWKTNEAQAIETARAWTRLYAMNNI
# MEKK2wt PB1 HTS – modulators of MEK5 binding to wildtype MEKK2, primary screen, biochemical, multiplex bead flow cytometry, Alexa488-MEK5 | hit rate 1.1% among 290,000 | binding response (% of control), % at 10 µM | Alexa488-MEK5 binding to MEKK2 WT; actives lie on both sides | Mitogen-activated protein kinase kinase kinase 2 (Homo sapiens), Q9Y2U5; in the data active = binding response below about 67% or above about 130%
# MEKK2mut PB1 HTS – MEK5 binding signal on mutant MEKK2 PB1, primary screen, biochemical, multiplex bead flow cytometry, Alexa488-MEK5. hit rate 0.35% among 290,000. percent response, % at 10 µM. AID 1530, 2009. Alexa488-MEK5 binding to MEKK2 mutant; in the data active = percent response above about 24%, passing the limit was not always enough
# MEKK2wt confirm – modulators of MEK5 binding to wildtype MEKK2, confirmation, biochemical, single concentration, multiplex bead flow cytometry | hit rate 2.4% among 5,900 | binding response (% of control), % at 10 µM | shares compounds with MEKK3 PB1 HTS | Alexa488-MEK5 binding to MEKK2 WT; actives lie on both sides; in the data active = binding response below about 16% or above about 210%; inactive = in between
# MEKK2mut confirm – mutant MEKK2 PB1-MEK5 binding signal retest – biochemical, single concentration, multiplex bead flow cytometry, confirmation. hit rate 2% among 5,900. Alexa488-MEK5 binding to MEKK2 mutant. percent response, % at 10 µM. AID 1893, 2009. shares compounds with MEKK3 PB1 HTS; in the data active = percent response mostly above about 71%, no sharp cut-off; inactive = mostly below about 38%;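 note: higher means compound restores mutant binding toward wildtype level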
# MEKK3 confirm – MEKK3 wild-type PB1 binding to MEK5, inhibitors, confirmation, biochemical, bead multiplex flow cytometry, single concentration, wildtype; shares compounds with MEKK3 PB1 HTS; Alexa488-MEK5 binding to MEKK3; active compounds read low; AID 1894, 2009; binding response (% of control), % at 10 µM; hit rate 1.8% among 5,900;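 active = binding response below 72% of control, or above a set upper limit, though filed actives all read lower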;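 note: lower values mean stronger disruption of MEK5 binding to MEKK3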
# Numbers stand for hits; . = inactive; / = no result given; [ ] = another dose, or the depositor's remark. Shown are actives, neighbours in structure and some others; about 2.5% of the full set was active somewhere.
SMILES,MEKK3 PB1 HTS,Rce1 inh,UBC13 inh,MEKK2wt PB1 HTS,MEKK2mut PB1 HTS,MEKK2wt confirm,MEKK2mut confirm,MEKK3 confirm
O=S(=O)(NCCCCCNS(=O)(=O)c1c(F)cccc1F)c1ccc2c(c1)OCCO2,/,/,.,/,/,/,/,/
CCN(CC)c1ccc(C(=O)NNC(=O)CCl)cc1,42.0[inhibitor],.,.,46.0[inhibitor],.,.,.,.
COCCN(C(=O)c1ccccc1F)c1nc(-c2ccc(OC)cc2)cs1,.,.,.,.,.,/,/,/
CCC(=O)Nc1cccc(C2=NOC3(C2)C[C@H](C(N)=O)N(C(=O)CC#N)C3)c1 (some centres not stated),78[inhibitor],.,.,.,.,.,.,.
COc1ccc(CC(=O)NNS(=O)(=O)c2ccccc2)cc1OC,.,.,.,/,/,/,/,/
COc1ccc(-c2[nH]ncc2CN2CCN(c3ccccn3)CC2)c(OC)c1,.,.,.,.,.,/,/,/
COc1cc(C(=O)N2CCN(Cc3ccc4c(c3)OCO4)CC2)cc(OC)c1OC,.,.,.,.,28.0,.,.,.
COc1ccc(C(CCN2CCCC2)c2c(O)cc(OC)cc2OC)cc1 (configuration not stated),.,.,.,149.0,.,.,.,.
CC1CN(C(=O)Cn2cc(SCC(=O)N3CCOCC3)c3ccccc32)CC(C)O1 (configuration not stated),1.0[inhibitor],.,.,-2.0[inhibitor],.,.,.,.
COc1ccccc1CN1CCc2c([nH]c3ccccc23)C1,.,.,.,.,.,/,/,/
Cc1ccc(C(=O)N/C(=C/c2ccc(-c3ccc([N+](=O)[O-])cc3)o2)C(=O)NCCCN(C)C)cc1,/,.,.,/,/,/,/,/
COc1ccccc1NC(=O)c1ccc(SCC(=O)NCc2ccccc2Cl)c([N+](=O)[O-])c1,133,.,.,.,.,.,.,.
CC(C)=C(NC(=O)c1ccccc1)C(=O)N/N=C/c1ccc(O)cc1,.,.,.,19[inhibitor],.,.,.,.
COc1ccc(CCNC(=O)CSc2ccc(-c3cccs3)nn2)cc1OC,.,.,.,.,.,/,/,/
COCc1c(C#N)c(NCCc2ccccc2)nc(C)c1[N+](=O)[O-],128,.,.,.,.,-1.0[inhibitor],.,0.0
C=CCOc1c(Br)cc(/C=C2/C(=O)ON=C2C)cc1OC,.,.,.,.,.,/,/,/
CN1Cc2sc(N)c(C#N)c2CC1(C)C,.,.,.,52[inhibitor],.,.,.,.
COc1ccc(-c2cc(-c3ccc(O)cc3)nc(N)c2C#N)cc1,.,.,.,.,.,/,/,/
COc1ccc(CNC(=S)Nc2ccccc2-c2ccccc2)cc1,.,.,.,.,.,/,/,/
CCCCC1=C([O-])C2N=CC=CC2=[N+](c2ccccn2)C1=O (configuration not stated),138,.,.,.,.,.,.,.
O=C(c1ccc(S(=O)(=O)N2CCCC2)cc1)N1CCCc2ccccc21,.,.,.,.,27.0,.,.,.
O=C(CSc1ccc([N+](=O)[O-])cc1)Nc1nnc(C2CC2)s1,/,/,.,/,/,/,/,/

# Assay outcomes as filed in PubChem BioAssay.
